# Measured values taken from PubChem BioAssay (Tox21).
# Where “and” joins values, the source holds several entries; their conditions need not be identical. Identical values can stand only once. Inconclusive results are not listed. Entries that show only a call come without a potency. A structure can be active in one record and inactive in another. Calls of active or inactive are those of the source. The call rests on the fitted dose curve.
# Biological target: Acetylcholinesterase (Homo sapiens) (UniProt P22303)
# Sequence (P22303 whole entry, looked up): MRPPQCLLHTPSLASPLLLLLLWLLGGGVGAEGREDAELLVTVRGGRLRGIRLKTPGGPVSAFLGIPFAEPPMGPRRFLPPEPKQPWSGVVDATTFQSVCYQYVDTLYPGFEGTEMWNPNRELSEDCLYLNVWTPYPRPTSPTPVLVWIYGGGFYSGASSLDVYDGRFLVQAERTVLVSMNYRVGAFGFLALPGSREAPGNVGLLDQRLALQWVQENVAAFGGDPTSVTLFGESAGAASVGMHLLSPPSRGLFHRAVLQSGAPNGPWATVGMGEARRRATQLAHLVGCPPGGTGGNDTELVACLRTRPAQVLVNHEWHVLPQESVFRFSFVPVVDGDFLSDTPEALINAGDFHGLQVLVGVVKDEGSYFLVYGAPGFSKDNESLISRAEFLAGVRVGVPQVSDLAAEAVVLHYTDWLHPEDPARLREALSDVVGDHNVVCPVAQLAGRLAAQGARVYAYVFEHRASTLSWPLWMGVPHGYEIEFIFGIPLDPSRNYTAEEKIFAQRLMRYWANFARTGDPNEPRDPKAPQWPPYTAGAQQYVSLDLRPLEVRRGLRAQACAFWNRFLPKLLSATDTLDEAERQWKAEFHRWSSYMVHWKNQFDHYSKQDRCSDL
# Assay: Acetylcholinesterase (AChE) small molecule antagonists: colormetric cell-based qHTS assay (AID 1347395); further: nearly all actives have a fitted effect of over 30% in size
# Details: SH-SY5Y cells AChE activity, colorimetric (Ellman); series mostly up to 115 µM
# In short: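 Colorimetric readout: DTNB quantifies thiocholine from acetylthiocholine hydrolysed by endogenous AChE of SH-SY5Y cells (2,000/well, plated overnight). Compound pretreatment 30 min, substrate incubation 90 min, both 37 C.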
# Potency means the concentration at half of the fitted maximal effect.
SMILES,Potency,"activity, negative = inhibition",outcome
CC(=O)Nc1ccc(N)cc1,inactive,,
CCn1cc(C(=O)O)c(=O)c2cc(F)c(N3CCN(C)CC3)cc21,,2.04% [at 23.6 µM] (inactive),
O=C(NS(=O)(=O)/C=C/c1ccccc1)c1ccc(F)cc1Cl,inactive,,
CC(C)CCOCCC(C)C,inactive,,
CCCCCCCCCCCCCCNCCO,inactive,,
C[N+]1(CC2COC(c3ccccc3)(C3CCCCC3)O2)CCCCC1 (stereo not given),inactive,,
CCCCCC[C@@H](CCC)C(=O)O,inactive,,
CCOC(C)OCC,inactive,,
C=C1C(C)(C)[C@@]2(Cl)C(Cl)[C@]1(Cl)C(Cl)(Cl)C2(Cl)Cl (stereo not given in full),inactive,,
CC1(C)NC(=O)NC1=O,inactive,,
ClCCl,inactive,,
Nc1ccc(Oc2cccc(Oc3ccc(N)cc3)c2)cc1,inactive,,
C[N+](C)(C)CCO,,,inactive
O=C(Oc1ccccc1)c1ccc2ccccc2c1O,inactive,,
C1CNCCN1,,,inactive
CC1=CC(=O)/C(=C(/C)O)C(=O)O1,inactive,,
CC(NCCC(c1ccccc1)c1ccccc1)c1ccccc1 (stereo not given),inactive,,
Cn1cnc2c(=O)[nH]c(N)nc21,inactive,,
CC(C)c1ccc(C=O)cc1,inactive,,
Cn1sccc1=O,inactive and 71 µM (active),,

SMILES,Potency,"activity, negative = inhibition",outcome
CC(O)COc1ccccc1 (stereo not given),inactive,,
CC(C)=CC=O,inactive,,
c1cc2ccc3ccc4ccc5cccc6c(c1)c2c3c4c56,,3.35% [at 4.07 µM] (inactive),
Cc1cc(C)nc(NS(=O)(=O)c2ccc(N)cc2)n1,inactive,,
CC(CO)(CO)CO,inactive,,
CCCCOC(=O)CCC(C)=O,inactive,,
CC(=O)OCC(=O)[C@@]1(O)[C@H](C)C[C@H]2[C@@H]3CCC4=CC(=O)C=C[C@]4(C)[C@@]3(F)[C@@H](O)C[C@@]21C,inactive,,
O=C1CCC/C=C\CCCCCCCCCC1,inactive,,
Cc1ccc(-n2nc(C(C)(C)C)cc2NC(=O)Nc2ccc(OCCN3CCOCC3)c3ccccc23)cc1,inactive,,
OC[C@H]1O[C@@H](O[C@H]2[C@H](O)[C@@H](O)[C@H](O)O[C@@H]2CO)[C@H](O)[C@@H](O)[C@H]1O,inactive,,
ClC/C=C/CCl,inactive,,
Nc1ccc(S(=O)(=O)NC(=O)c2ccccc2)cc1,inactive,,
CN(C)CCC=C1c2ccccc2CCc2ccccc21,inactive,,
CCCCCC(C)=O,inactive,,
COc1ccc(C(=O)c2cccc(O)c2)c(OC)c1,inactive,,
O=C1OCCN1/N=C/c1ccc([N+](=O)[O-])o1,inactive,,
CC(C)(CO)[N+](=O)[O-],inactive,,
C=CC(=O)OCC(CO)(COCC(COC(=O)C=C)(COC(=O)C=C)COC(=O)C=C)COC(=O)C=C,inactive,,
CC(=O)O[C@H]1CC[C@@]2(C)C(=CC[C@@H]3[C@@H]2CC[C@]2(C)C(C(C)=O)=CC[C@@H]32)C1,inactive,,
CCCCCCCCCCCCCCCC(=O)OCC,inactive,,
